Screens as filed in PubChem.
PPC-1+TRAIL kill: PPC-1 cancer cell killing with TRAIL present; hit rate 0.41% among 220,000; PPC-1 cells + TRAIL, ATPLite viability luminescence; cell killing (% activity), % at 4 µM or 5 µM; AID 1443;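 active means cell killing above 50% in the first pass at 4 µM, then a duplicate retest at 5 µM averaging 50% or more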
SENP8 block-1: SENP8 protease inhibition; purified SENP8, Z-RLRGG-aminoluciferin cleavage, luminescence; inhibition, % at 10 µM; hit rate 1.2% among 330,000; AID 2540; in the data active means inhibition above about 50%
Target sequence (Q96LD8 whole entry, looked up): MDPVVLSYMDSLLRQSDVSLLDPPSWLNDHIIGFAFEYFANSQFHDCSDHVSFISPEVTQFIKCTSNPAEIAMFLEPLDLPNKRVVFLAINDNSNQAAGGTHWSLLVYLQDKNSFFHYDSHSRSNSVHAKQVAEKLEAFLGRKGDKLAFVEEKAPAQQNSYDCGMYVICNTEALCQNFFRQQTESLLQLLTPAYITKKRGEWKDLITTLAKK
SENP8 block-2: blocks human SENP8 cleavage of Nedd8 substrate | Q96LD8 | recombinant SENP8, Nedd8 substrate fluorescence | inhibition, % at 20 µM | hit rate 0.64% among 360,000 | AID 602440; in the data active means inhibition mostly above about 40%, no sharp cut-off; inactive means mostly below about 27%
SENP6 inh: SENP6 protease inhibition; Recombinant SENP6 catalytic domain, aminoluciferin luminescence; inhibition, % at 10 µM; hit rate 1.8% among 330,000;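 active means inhibition above about 50% at the single tested dose, limit read from the data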
Target sequence (Q9GZR1 628-1112 limits assumed): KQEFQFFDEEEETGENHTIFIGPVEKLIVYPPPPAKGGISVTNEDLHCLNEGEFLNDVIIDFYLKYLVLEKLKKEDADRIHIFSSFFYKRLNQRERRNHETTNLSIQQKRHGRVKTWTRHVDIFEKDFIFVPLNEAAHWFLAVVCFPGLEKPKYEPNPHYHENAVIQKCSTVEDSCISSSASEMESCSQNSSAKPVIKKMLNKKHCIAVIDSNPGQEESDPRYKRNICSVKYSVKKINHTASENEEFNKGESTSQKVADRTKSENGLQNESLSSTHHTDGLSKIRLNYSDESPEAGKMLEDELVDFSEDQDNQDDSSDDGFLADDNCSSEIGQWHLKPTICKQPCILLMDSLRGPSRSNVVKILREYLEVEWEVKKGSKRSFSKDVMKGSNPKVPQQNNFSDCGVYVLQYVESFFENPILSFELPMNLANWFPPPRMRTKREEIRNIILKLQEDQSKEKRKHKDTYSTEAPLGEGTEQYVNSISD
TRAIL sens C8: caspase-8 TRAIL sensitization | hit rate 1% among 360,000 | inhibition (viability loss, TRAIL sensitization), % at 10 µM | NB7+C8 cells + TRAIL, ATPlite viability luminescence;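 active means compounds causing at least 50% loss of cell viability in the single-dose screen, relative to plate controls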
SENP7 block: blocks the human protease SENP7 | AID 434973 | hit rate 1.5% among 330,000 | inhibition, % at 5 µM | Q9BQF6 | recombinant SENP7, Z-RLRGG-aminoluciferin luminescence, 40 min;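 active means inhibition above about 50% at the single test dose, limit read from the data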
SENP8 conf: human SENP8 inhibition, confirmed; shares compounds with SENP7 block; Recombinant SENP8, Z-RLRGG-aminoluciferin luminescence, 60 min; inhibition, % at 12.5 µM; hit rate 40% among 6,200;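 active means mean inhibition across replicates above about 50%, limit read from the data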
SENP6 confirm: human SENP6 inhibition, confirmed | shares compounds with SENP7 block | recombinant SENP6, Z-RLRGG-aminoluciferin luminescence | inhibition, % at 12.5 µM | hit rate 58% among 6,200
SENP7 confirm: human SENP7 inhibition, confirmed; AID 488917; hit rate 69% among 6,200; shares compounds with SENP7 block; recombinant SENP7, Z-RLRGG-aminoluciferin luminescence, 40 min; inhibition, % at 12.5 µM
Casp3 select: inhibits human caspase-3 in SENP selectivity test; hit rate 60% among 6,200; purified caspase-3, Z-DEVD-aminoluciferin luminescence, 60 min; shares compounds with SENP7 block; inhibition, % at 12.5 µM; AID 488918;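 active means mean inhibition above about 50%, limit read from the data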
SENP luc ctr: luminescence interference (SENP counter-screen). shares compounds with SENP7 block. Pre-incubated SENP8/Z-RLRGG-aminoluciferin, luciferase luminescence interference. inhibition, % at 12.5 µM. hit rate 39% among 6,200. AID 488919;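 active means mean inhibition above about 50% when retested at one dose, limit read from the data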
Of the large screens only hits and unclear results are named; the others gave an inactive call (follow-up assays come after a bar, where shown). An excerpt weighted towards active compounds, which were near 3% of everything screened.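 How the source made its calls, unless noted: active means mean inhibition above about 50% in the one-dose retest (limit read from the data); inactive means the rest.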

COc1cccc(C(=O)Nc2ccc3ccccc3c2)c1	SENP8 block-1 86, SENP6 inh 89, SENP7 block 91 (no result: PPC-1+TRAIL kill) | SENP8 conf inactive | SENP6 confirm 86 | SENP7 confirm 99 | Casp3 select 73 | SENP luc ctr 84
c1ccc(CCNc2nc(-c3ccccn3)cs2)cc1	SENP6 inh 51.8 | SENP8 conf inactive | SENP6 confirm inactive | SENP7 confirm inactive | Casp3 select inactive | SENP luc ctr inactive
Cc1noc(C)c1COc1ccc(C(=O)NCc2cccs2)cc1	none (no result: PPC-1+TRAIL kill)
COc1ccccc1C(=O)N=c1sc2c(C)ccc(OC)c2n1C	SENP6 inh 58 | SENP8 conf inactive | SENP6 confirm inactive | SENP7 confirm inactive | Casp3 select 53 | SENP luc ctr inactive
Cc1cnc(C(=O)OCC(=O)NCc2cccc(Cl)c2)cn1	none (no result: PPC-1+TRAIL kill)
CN1CCc2nc(SCC(=O)Nc3cccc(F)c3)c(C#N)c(-c3cccs3)c2C1	SENP8 block-1 57.1, SENP6 inh 77.0, SENP7 block 59.5 | SENP8 conf inactive | SENP6 confirm inactive | SENP7 confirm inactive | Casp3 select inactive | SENP luc ctr inactive
Cc1noc2ncnc(Sc3ccccc3Cl)c12	none
Cc1ccc(NC(=S)Nc2cccc3ccccc23)cc1	SENP6 inh 81 (no result: PPC-1+TRAIL kill) | SENP8 conf inactive | SENP6 confirm inactive | SENP7 confirm inactive | Casp3 select inactive | SENP luc ctr inactive
CCOc1ccc2nc(NC(=O)c3ccc(C)o3)sc2c1	SENP8 block-1 94, SENP6 inh 96, TRAIL sens C8 58, SENP7 block 98 (no result: PPC-1+TRAIL kill) | SENP8 conf inactive | SENP6 confirm 95 | SENP7 confirm 102 | Casp3 select 91 | SENP luc ctr inactive
CCOc1ccc(/C(C)=N\NC(=O)Cc2ccccc2)cc1	SENP6 inh 96.3 (no result: PPC-1+TRAIL kill) | SENP8 conf inactive | SENP6 confirm inactive | SENP7 confirm inactive | Casp3 select inactive | SENP luc ctr inactive
CN=C1S/C(=C\c2cccc(Cl)c2Cl)C(=O)N1C	SENP8 block-1 67, SENP6 inh 77 (no result: PPC-1+TRAIL kill, SENP8 block-2, TRAIL sens C8) | SENP8 conf inactive | SENP6 confirm inactive | SENP7 confirm inactive | Casp3 select inactive | SENP luc ctr inactive
COc1ccc(NC(=O)c2ccc(C)cc2)cc1	SENP6 inh 63, TRAIL sens C8 68 (no result: PPC-1+TRAIL kill) | SENP8 conf inactive | SENP6 confirm inactive | SENP7 confirm 71 | Casp3 select 68 | SENP luc ctr inactive
CC(=O)Nc1ccc(/C=C/c2ccc3cccc([N+](=O)[O-])c3n2)cc1	none
C=C(C)c1sc(-c2ccc(Cl)cc2)nc1C	SENP6 inh 70.1 (no result: PPC-1+TRAIL kill) | SENP8 conf inactive | SENP6 confirm inactive | SENP7 confirm 85.4 | Casp3 select inactive | SENP luc ctr inactive
O=C(COC(=O)CNC(=O)c1ccccc1Cl)Nc1ccccc1Cl	none (no result: PPC-1+TRAIL kill)
CCOc1ccc2nc(NC(=S)N(C)C)sc2c1	SENP6 inh 77, SENP7 block 57 | SENP8 conf 71 | SENP6 confirm 69 | SENP7 confirm 92 | Casp3 select 58 | SENP luc ctr 82
CCCCC(=O)N1CCN(c2nc3ccc(F)cc3s2)CC1	SENP8 block-1 73, SENP6 inh 84, SENP7 block 82 (no result: PPC-1+TRAIL kill) | SENP8 conf 78 | SENP6 confirm 75 | SENP7 confirm 95 | Casp3 select 89 | SENP luc ctr inactive
COc1ccc(C(=O)Nc2ccc3c(c2)C(=O)NC3=O)cc1	none (no result: PPC-1+TRAIL kill)
NS(=O)(=O)c1ccc(NC(=O)COC(=O)c2ccc([N+](=O)[O-])s2)cc1	SENP8 block-1 59 | SENP8 conf inactive | SENP6 confirm 86 | SENP7 confirm inactive | Casp3 select inactive | SENP luc ctr inactive
COc1ccc(NC(=O)N(C)C[C@H]2OCCCC[C@H](C)Oc3ccc(NC(=O)Nc4ccc5c(c4)OCO5)cc3C(=O)N([C@@H](C)CO)C[C@@H]2C)cc1	none (no result: PPC-1+TRAIL kill, SENP8 block-1, SENP6 inh, SENP7 block)
CC1(C2CCC3(C)OC3C2)CO1 (stereo unspecified)	none (no result: PPC-1+TRAIL kill, SENP8 block-1, SENP6 inh, SENP7 block)
C/C(=N/NC(=O)c1ccccn1)c1ccc(O)cc1	none
CC(C)CC1OC(C)Cc2[nH][nH]c(=O)c21 (stereo unspecified)	none (no result: PPC-1+TRAIL kill, SENP8 block-1, SENP6 inh, SENP7 block)
Cc1cc(C)c2c(c1)C(=O)/C(=C/c1ccc(C(=O)O)cc1)CC2	SENP8 block-1 75, SENP6 inh 92 (no result: PPC-1+TRAIL kill) | SENP8 conf 62 | SENP6 confirm 51 | SENP7 confirm 53 | Casp3 select 58 | SENP luc ctr inactive
CC1CCN(C(=O)COC(=O)C2CCN(S(=O)(=O)c3c(Cl)cccc3Cl)CC2)CC1	none (no result: PPC-1+TRAIL kill)
C=CCn1c(SCC(=O)NC(=O)NC)nnc1C1CCCCC1	none
C(=C\c1ccc2ccccc2n1)/c1ccccc1	SENP8 block-1 98, SENP6 inh 98, TRAIL sens C8 73, SENP7 block 98 | SENP8 conf 99 | SENP6 confirm 101 | SENP7 confirm 104 | Casp3 select 99 | SENP luc ctr 97
O=c1cc(Cl)[nH]c(=O)n1CCNc1ncc(C(F)(F)F)cc1Cl	SENP6 inh 58 | SENP8 conf 52 | SENP6 confirm inactive | SENP7 confirm 77 | Casp3 select 73 | SENP luc ctr inactive
O=C(O)c1ccc(OC2CSC2)cc1	SENP6 inh 52 | SENP8 conf 55 | SENP6 confirm 54 | SENP7 confirm inactive | Casp3 select inactive | SENP luc ctr inactive
Cc1cccnc1NC(=O)c1ccc2c(c1)OCO2	none (no result: PPC-1+TRAIL kill)
O=C(CC(O)c1ccncc1)c1ccccc1O (stereo unspecified)	none (no result: PPC-1+TRAIL kill, SENP8 block-1, SENP6 inh, SENP7 block)
O=C(O)c1cccc(-c2nnn(Cc3ccccc3Cl)n2)c1	SENP8 block-1 56, SENP6 inh 82 | SENP8 conf inactive | SENP6 confirm 83 | SENP7 confirm 94 | Casp3 select inactive | SENP luc ctr inactive
N#Cc1c(/N=C/c2ccco2)sc2c1CCCCC2	SENP8 block-1 93.8, SENP6 inh 91.8, SENP7 block 96.4 | SENP8 conf inactive | SENP6 confirm 97.7 | SENP7 confirm 68.9 | Casp3 select 74.6 | SENP luc ctr inactive
O=C(N/N=C1\CCCc2ccccc21)c1ccccc1Cl	none
